Rows were chosen to be rich in hits. Some 19% of all compounds tested hit in one or more screens of this group.
IL-1B inflam inh: inhibitors of inflammasome signaling (IL-1 beta secretion); hit rate 4.7% among 360,000; AID 743279; activity change, % at 57.5 µM; THP-1 LPS/ATP IL-1B secretion, AlphaLISA, 16 h; hits give low values; in the data active = activity change below about -50%; inconclusive = mostly about -30% to -49%
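Secreted IL-1B measured by AlphaLISA bead assay after 16 h compound exposure of THP-1 cells; compounds (final up to 57.5 uM) added 1 h before LPS (250 ng/mL) and ATP (1.25 mM) stimulation; lower signal means less secretion.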
TDP1 cell noCPT: qHTS for Inhibitors of human tyrosyl-DNA phosphodiesterase 1 (TDP1): qHTS in cells in absence of CPT | DT40 Tdp1-/- hTDP1 cells, no CPT, ATP luminescence, 48 h | Potency, µM (highest dose often 46.2 µM), usual class: inhibitors | hit rate 15% among 420,000; note: nearly all actives have a fitted effect of over 55% in size
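A cellular qHTS used chicken DT40 cells lacking endogenous Tdp1 but carrying stably transfected human TDP1. Compounds were applied without camptothecin, and cell growth kinetics were judged by ATP-dependent luminescence after ≥48 hr.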
ELG1 DNA repair: inhibitors of ELG1-dependent DNA repair in HEK293T cells. HEK293T ELG1-luciferase reporter, luminescence, 16 h; DNA damage induced by 5-fluorouridine. Potency, µM (top dose mostly 46.1 µM), actives largely listed as inhibitors. hit rate 2.3% among 330,000. AID 504467; note: nearly all actives have a fitted effect of over 55% in size
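In this reporter screen, reduction of luminescence relative to DMSO vehicle indicated activity. Compounds and 5-fluorouridine were added together to 2,000 cells per well, incubated for 16 hr at 37 °C, then developed with ONE-Glo.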
DT40 TDP1 CPT: DT40-hTDP1 cell growth loss with CPT; hit rate 12% among 420,000; chicken DT40 Tdp1-/-;hTDP1 cells + 20 nM CPT, ATP luminescence, 48 h; AID 686979; Potency, µM (highest dose often 46.2 µM), hits mostly inhibitors; note: nearly all actives have a fitted effect of over 55% in size
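Chicken DT40 Tdp1-/- cells complemented with human TDP1, 400 cells/well, exposed to compounds plus 20 nM camptothecin for at least 48 h at 37 C; viability read as ATP content by CellTiter-Glo luminescence.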
TDP1 block: blocks human tyrosyl-DNA phosphodiesterase 1; Q9NUW8; recombinant TDP1, AlphaScreen DNA substrate cleavage; Potency, µM (doses to about 130 µM), usual class: inhibitors; hit rate 0.28% among 350,000; AID 485290; note: nearly all actives have a fitted effect of over 40% in size
Target sequence (Q9NUW8 whole entry, looked up): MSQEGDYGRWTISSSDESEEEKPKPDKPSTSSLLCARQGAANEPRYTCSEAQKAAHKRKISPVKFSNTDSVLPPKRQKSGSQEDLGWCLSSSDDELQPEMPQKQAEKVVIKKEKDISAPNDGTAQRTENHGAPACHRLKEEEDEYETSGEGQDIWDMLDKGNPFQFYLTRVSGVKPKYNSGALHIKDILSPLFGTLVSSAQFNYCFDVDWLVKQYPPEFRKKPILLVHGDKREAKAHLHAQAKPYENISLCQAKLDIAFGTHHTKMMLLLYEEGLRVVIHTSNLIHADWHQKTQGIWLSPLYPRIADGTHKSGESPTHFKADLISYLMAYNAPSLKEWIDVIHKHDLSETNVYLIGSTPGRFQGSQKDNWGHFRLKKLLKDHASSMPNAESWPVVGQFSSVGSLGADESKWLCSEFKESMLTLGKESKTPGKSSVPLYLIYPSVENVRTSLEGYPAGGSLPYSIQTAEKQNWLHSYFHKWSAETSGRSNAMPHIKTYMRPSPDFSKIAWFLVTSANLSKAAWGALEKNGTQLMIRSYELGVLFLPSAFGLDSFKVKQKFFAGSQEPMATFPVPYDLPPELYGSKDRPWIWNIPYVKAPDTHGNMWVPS
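Enzyme-compound mixtures sat 15 min at room temperature, followed by a 5 min reaction with 15 nM final substrate and 10 min with AlphaScreen beads. Recombinant human Tdp1 was used at 1 nM final.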
Giardia kill: kills Giardia lamblia | hit rate 0.15% among 340,000 | activity change, % at 7.66 µM, hits read low | Giardia lamblia trophozoite viability | AID 540267; in the data active = activity change below about -80%; inconclusive = between about -30% and that limit;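 note: parasites exposed to compound for two days anaerobically before the ATP read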
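Compounds were tested on trophozoites seeded at 100 cells/well and held 48 hrs at 37 deg C anaerobically. An ATP-based luminescent kit measured the remaining live cells.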
A number is an active result; 0 = inactive; ? = inconclusive; - = no result given; ! = not active in a repeat; [ ] = another dose, or the depositor's remark. Unless noted, calls come from the whole dose curve; as a rule, active = well fitted curve in the direction sought with a large enough effect; inconclusive = small, poorly fitted or top-dose-only effect, or another doubt; inactive = no such curve, though single readings can be large; an effect the other way counts as inactive or inconclusive.

SMILES	IL-1B inflam inh	TDP1 cell noCPT	ELG1 DNA repair	DT40 TDP1 CPT	TDP1 block	Giardia kill
COc1ccc(C(=O)N2Cc3cnnn3-c3ccccc3C2C#N)cc1 (stereo not given)	0	0	-	0	-	0
CCCCOc1ccc(CN2C(=O)C(=O)c3cc(C)ccc32)cc1OC	-	0.73µM	-	1µM	0	-
O=[N+]([O-])c1ccc(N2CCOCC2)c2c1no[n+]2[O-]	-105	0.16µM	-	0.18µM	-	-
COCCNC(=S)N1Cc2ccccc2-n2nncc2C1	0	0	-	0	-	-
OCC(O)[C@H]1O[C@@H]2O[C@H](C(Cl)(Cl)Cl)O[C@@H]2[C@H]1O (stereo not given in full)	-	-	-	-	0	-
COc1cccc(N2CCN(C(=O)C3CCN(S(=O)(=O)c4ccc5c(c4)oc(=O)n5C)CC3)CC2)c1	0	18µM	0	16µM	0	0
COC(=O)C1=C(c2ccc(F)cc2OCc2ccccc2)C[C@@H]2CC[C@H]1N2C(=O)NCc1ccccc1OC	0	?	?	26µM	0	0
O=c1c2ccccc2nc(Cc2ccccc2)n1-c1ccccc1	0	14.6µM	?	?	-	0
Nc1c(C(=O)NCCN2CCOCC2)c2nc3ccccc3nc2n1Cc1ccccc1	-	23µM	?	?	0	0
O=[N+]([O-])c1cc([As](=O)(O)c2ccc(O)c([N+](=O)[O-])c2)ccc1O	0	0	0	0	0	-83.4
COc1ccc2c(c1)NP(=S)(Oc1ccccc1)N2 (stereo not given)	0	15µM	?	?	0	0
CO[C@H]1CC=C2CCN3CCC4=C(CC(=O)OC4)[C@]23C1	0	0	0	0	0	0
CCCNc1oc(-c2cccc3ccccc23)nc1C#N	0	0	?	0	0	0
CCOC1=C2[C@@H](CN(S(=O)(=O)c3ccccc3C)[C@H]2c2ccc(Cl)cc2)[C@H]2C(=O)NC(=O)[C@H]2C1	0	?	-	?	-	-
COc1ccc(-c2nc3ccc(Br)cn3c2CC(=O)N2CCCC2)cc1OC	0	?	-	0	-	-
O=c1c2ccccc2nc(/C=C/c2ccccc2)n1-c1ccc(O)cc1	?	23µM	?	?	-	0
CNC(=O)Oc1cc2c(cc1C(C)(C)C)CCC2	0	16.4µM	-	16.4µM	-	0
O=C1CC(c2ccc(C(F)(F)F)cc2)c2c(c3ccccc3oc2=O)O1 (stereo not given)	-	0	-	0	0	-
C[C@@H]1CC[C@@]2(OC1)O[C@H]1[C@@H](O)[C@H]3[C@@H]4CC[C@H]5C[C@@H](O[C@@H]6O[C@H](CO)[C@H](O[C@@H]7O[C@H](CO)[C@@H](O)[C@H](O[C@@H]8OC[C@@H](O)[C@H](O)[C@H]8O)[C@H]7O[C@@H]7O[C@H](CO)[C@@H](O)[C@H](O[C@@H]8O[C@H](CO)[C@@H](O)[C@H](O)[C@H]8O)[C@H]7O)[C@H](O)[C@H]6O)[C@H](O)C[C@]5(C)[C@H]4CC[C@]3(C)[C@H]1[C@@H]2C	-	-	-	-	0	-
Clc1ccc2c(c1)C(c1ccccc1Cl)=NCc1nnc(N3CCN(CCSc4ccccc4)CC3)n1-2	0	?	0	25.9µM	0	0
O=C1NCN(c2ccccc2)C12CCN(C(c1cc3ccccc3o1)c1nnnn1-c1ccc3c(c1)OCCO3)CC2 (stereo not given)	0	23µM	-	21µM	-	-
Cc1ccccc1C(O)(Cc1ccccc1)C1CN2CCC1CC2 (stereo not given)	?	18µM	?	18µM	0	0
Cc1c(C(=O)O)cc(-c2ccccc2)n1Cc1ccccc1	0	0	0	0	-	0
CC1C(c2ccccc2)OCCN1C (stereo not given)	0	0	-	0	-	0
CCOc1ccc(CN2C(=O)c3ccccc3Sc3ccc(C(=O)N4CCC5(CC4)OCCO5)cc32)cc1	-	?	-	18.4µM	0	-
SMILES	IL-1B inflam inh	TDP1 cell noCPT	ELG1 DNA repair	DT40 TDP1 CPT	TDP1 block	Giardia kill
COC(=O)C1=C(c2ccc(Cl)c(C(F)(F)F)c2)C[C@@H]2CC[C@H]1N2C(=O)NCc1cc(C)oc1C(F)(F)F	0	21µM	0	?	0	0
Cn1cc(Br)c(C(=O)Nc2ccc3c(C(F)(F)F)cc(=O)oc3c2)n1	0	0	0	0	0	0
CN1CCN(c2cc3c(nn2)Oc2ccccc2N3C)CC1	-	?	-	0	0	-
CN1CCc2nc(CO)c(CO)cc2C1	-	-	-	-	0[21 µM]	-
COc1ccc(CN2Cc3cnnn3-c3ccccc3C2C#N)cc1 (stereo not given)	-101.6	1.84µM	-	1.84µM	-	0
Oc1ccc2c3c1OC1C(O)CC[C@]4(O)C(C2)N(CC2CCC2)CC[C@]314 (stereo not given in full)	-	0	-	0	0	-
Cc1cc(=O)oc2cc(Oc3ccc([N+](=O)[O-])cc3C(F)(F)F)ccc12	0	?	-	?	-	0
CN1[C@@H]2CC(OC(=O)[C@H](CO)c3ccccc3)C[C@@H]1[C@H]1O[C@H]12 (stereo not given in full)	-	0	-	0	0	-
Cc1c2ccncc2c(C)c2c1[nH]c1ccccc12	-79.4	1.46µM	?	2.31µM	50.1µM	0
CCCn1c2ccccc2c2nnc(SCC(=O)Nc3cccc(C(C)=O)c3)nc21	-	15µM	-	?	0	-
COC(=O)C1=C(c2ccc(F)cc2OCc2ccccc2)C[C@@H]2CC[C@H]1N2C(=O)NCC1CC1	0	8.2µM	0	7.3µM	0	0
Cc1cccc(C)c1OCC(=O)Nc1ccc(Cl)cc1C(=O)c1ccccc1	-	0	-	0	0[12.3 µM]	-
CC(CO)NC(=O)C1C=C2c3cccc4[nH]cc(c34)CC2N(C)C1 (stereo not given)	-	-	-	-	0	-
O=c1[nH]c2ccccc2n1C1CCN(C(c2cccs2)c2nnnn2-c2ccc3c(c2)OCCO3)CC1 (stereo not given)	0	2.3µM	-	2.9µM	-	-
CCCC[C@@H](C)[C@@H](OC(=O)C[C@@H](CC(=O)O)C(=O)O)[C@H](C[C@@H](C)C[C@H](O)CCCC[C@@H](O)C[C@H](O)[C@H](C)N)OC(=O)C[C@H](CC(=O)O)C(=O)O	-	?	-	?	0	-
COP(=O)(OC)O/C(=C\Cl)c1cc(Cl)c(Cl)cc1Cl	-	-	-	-	0	-
Cc1ccc(C(C)C)c(OCCn2c(=O)oc3ccccc32)c1	0	?	0	29µM	0	0
Cc1ccc(CNC(=O)c2ccc(CSc3nc4ccncc4n3Cc3ccc(C)cc3)cc2)cc1	-	8.2µM	-	5.2µM	0	-
COc1ccccc1Cc1c(-c2ccc(C)cc2)nc2cc(C)c(Br)c(C)n12	0	16µM	-	21µM	-	-
COC(=O)C1=C(C)NC(C)=C(C(=O)OCC(C)=O)C1c1ccccc1[N+](=O)[O-] (stereo not given)	-	12µM	-	19µM	-	-
COC(=O)C1=C(c2cccc(OCc3ccccc3)c2)C[C@@H]2CC[C@H]1N2C(=O)NCCCc1ccccc1	0	?	?	?	0	0
CCCCOc1ccc(CNC(=O)c2cc3n(n2)CCCN(Cc2ccc(C)cc2)C3=O)cc1	-	13µM	-	21µM	0	-
CSc1cc(-c2ccccc2)n(Cc2c(Cl)cccc2Cl)c(=O)c1C#N	0	3.26µM	?	4.61µM	0	0
CCCCNS(=O)(=O)c1ccc(OCC(=O)N2CCN(Cc3ccc4c(c3)OCO4)CC2)cc1	0	?	0	10.3µM	0	0
CCOc1ccc(C(=O)Nc2cc(NC(=O)c3ccco3)ccc2OC)cc1Br	-	?	-	?	0	-
C[C@@H]1CNC(=O)c2c(C(=O)Nc3ccc(CNC(=O)OC(C)(C)C)cc3)ncn21	0	9.2µM	-	23µM	-	-
